Measured values reported in publication PMC9911399, “Two distinct binding modes provide the RNA-binding protein RbFox with extraordinary sequence specificity”.
Residue numbers refer to the chain shown, from its start. Over roughly 16,000 sequences, “ka relative to ugcaugu” has its median near 0.096; the highest 2% begin near 0.35. Many of the other results were omitted from the sample, so the highest values are more common in it than they were.

T1: RBFOX1 RRM RbFoxmut (Fox-RRM*) (Homo sapiens, UniProt Q9NWB1 109-208, R118D;E147R;N151S;E152T)
T1 sequence: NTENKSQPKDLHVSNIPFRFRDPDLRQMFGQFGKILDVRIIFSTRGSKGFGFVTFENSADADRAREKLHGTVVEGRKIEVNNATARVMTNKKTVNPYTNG

B1: CACAAUA (DNA:RNA)
RNA: GGGAGACCGGAAUUCAGAUUGUCCCACAAUAUUAAAUCCCGUCGUAGCCACCA
DNA 1: CAATCTGAATTCCGGTCTCCC
DNA 2: TGGTGGCTACGACGGGATT
B2: CGUAAUC (DNA:RNA)
RNA: B1 RNA with A26G, C27U, A31C
DNA 1: CAATCTGAATTCCGGTCTCCC
DNA 2: TGGTGGCTACGACGGGATT
B3: GGGAAUC (DNA:RNA)
RNA: B1 RNA with C25G, A26G, C27G, A31C
DNA 1: CAATCTGAATTCCGGTCTCCC
DNA 2: TGGTGGCTACGACGGGATT
B4: CGGCAUC (DNA:RNA)
RNA: B1 RNA with A26G, C27G, A28C, A31C
DNA 1: CAATCTGAATTCCGGTCTCCC
DNA 2: TGGTGGCTACGACGGGATT
B5: GGGCAUC (DNA:RNA)
RNA: B1 RNA with C25G, A26G, C27G, A28C, A31C
DNA 1: CAATCTGAATTCCGGTCTCCC
DNA 2: TGGTGGCTACGACGGGATT
B6: GUUAAUC (DNA:RNA)
RNA: B1 RNA with C25G, A26U, C27U, A31C
DNA 1: CAATCTGAATTCCGGTCTCCC
DNA 2: TGGTGGCTACGACGGGATT
B7: GGCAUCU (DNA:RNA)
RNA: B1 RNA with C25G, A26G, A29U, U30C, A31U
DNA 1: CAATCTGAATTCCGGTCTCCC
DNA 2: TGGTGGCTACGACGGGATT
B8: GGUAUCU (DNA:RNA)
RNA: B1 RNA with C25G, A26G, C27U, A29U, U30C, A31U
DNA 1: CAATCTGAATTCCGGTCTCCC
DNA 2: TGGTGGCTACGACGGGATT
B9: CGGAAUC (DNA:RNA)
RNA: B1 RNA with A26G, C27G, A31C
DNA 1: CAATCTGAATTCCGGTCTCCC
DNA 2: TGGTGGCTACGACGGGATT
B10: GGAGAUC (DNA:RNA)
RNA: B1 RNA with C25G, A26G, C27A, A28G, A31C
DNA 1: CAATCTGAATTCCGGTCTCCC
DNA 2: TGGTGGCTACGACGGGATT
B11: CGGUAUC (DNA:RNA)
RNA: B1 RNA with A26G, C27G, A28U, A31C
DNA 1: CAATCTGAATTCCGGTCTCCC
DNA 2: TGGTGGCTACGACGGGATT
B12: CGUCAUC (DNA:RNA)
RNA: B1 RNA with A26G, C27U, A28C, A31C
DNA 1: CAATCTGAATTCCGGTCTCCC
DNA 2: TGGTGGCTACGACGGGATT
B13: GGGUAUC (DNA:RNA)
RNA: B1 RNA with C25G, A26G, C27G, A28U, A31C
DNA 1: CAATCTGAATTCCGGTCTCCC
DNA 2: TGGTGGCTACGACGGGATT

Target: T1, RBFOX1 RRM RbFoxmut (Fox-RRM*)
Experiment: EMSA; HiTS-Eq, 1 nM pool, 10 min; buffer printed only for the single-RNA assays: 10 mM Tris pH 7.5, 150 mM NaCl, 3.4 mM EDTA, 0.001% NP-40, 30 C
Settings: tags: His6 N-terminal (pET28a); label: 5' 32P
Summary of the method: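 These values rest on relative association constants, computed from read-count changes of each RNA species versus the control reaction and normalised to the cognate motif. Reads came from free RNA recovered by 8% native PAGE after purified RbFox RRM (wild type or mutant) at increasing concentrations was equilibrated for 10 min in 50 µL with 1 nM of a 5′-radiolabelled pool with 7 randomized nucleotides and DNA-annealed flanks.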

Binder | binding signal
B1 | 0.084 KA relative to UGCAUGU
B2 | 0.0673 KA relative to UGCAUGU
B3 | 0.494 KA relative to UGCAUGU
B4 | 0.261 KA relative to UGCAUGU
B5 | 0.396 KA relative to UGCAUGU
B6 | 0.0571 KA relative to UGCAUGU
B7 | 0.27 KA relative to UGCAUGU
B8 | 0.206 KA relative to UGCAUGU
B9 | 0.436 KA relative to UGCAUGU
B10 | 0.155 KA relative to UGCAUGU
B11 | 0.245 KA relative to UGCAUGU
B12 | 0.0997 KA relative to UGCAUGU
B13 | 0.409 KA relative to UGCAUGU
